In the library only some 4.3% were active in any assay of this set; here they are far more common.
esBAF inh = SWI/SNF esBAF complex inhibition | 350,000 tested, 2% active | mouse ES cells, Bmi1-luciferase knock-in reporter, 24 h; 100% = twice the neutral-well signal | reporter increase, % at 12.5 µM; in the data active = activation above about 40%; inconclusive = no clear call, values can overlap the other calls;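 also: 0% = median of the plate's neutral control wells and 100% = double that signal; a rise in the Bmi1 reporter signal indicates esBAF inhibition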
FGF22 binding = shifts melting point of recombinant human FGF22. 340,000 tested, 1.5% active. recombinant FGF22 thermal shift, SYPRO orange fluorescence; percent of sucrose octasulfate shift, DMSO zero. AID 651658. Q9HCT0. activity (Tm shift, normalised), % at 9.99 µM;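 active = mean Tm shift, scaled 0 neutral to 100 positive control, at about 1.3% or above, every replicate too, limit read from the data; inconclusive = no clear call, values can overlap the other calls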
SMARCA2 act = increases SMARCA2 function in MMTV reporter cells | MG213 cells, MMTV-luciferase reporter, dexamethasone, overnight | activation, % at 9.1 µM | 370,000 tested, 1% active | AID 652017; in the data active = activation above about 7.8%;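 also: 0% = vehicle wells and 100% = reference activator wells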
MITF TRPM1 HTS = increases MITF-driven TRPM1 promoter luciferase signal; SK-MEL-5 TRPM1-promoter luciferase, 24 h; % of positive control, neutral wells = 0; activation, % at 12.5 µM; 300,000 tested, 0.75% active; AID 588334;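 active = mean activation of at least 80% with every replicate also reaching 80%; inconclusive = mean reaches 80% but some replicate falls short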;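 also: 0% = neutral control wells and 100% = parthenolide positive control wells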
Wnt bcat act = Wnt/beta-catenin pathway activation; Wnt/beta-catenin reporter cell assay, activator, plate reader; 300,000 tested, 1.2% active; activation, % at 9.35 µM; AID 743398; in the data active = activation above about 30%, passing the limit was not always enough; inconclusive = no clear call, values can overlap the other calls;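 also: 0% = neutral control wells and 100% = positive control wells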
MLL AF4-AF9 inh = blocks AF4 peptide binding to human AF9 | P42568 | inhibition, % at 10 µM | AlphaScreen, biotin-AF4 peptide binding to FLAG-AF9 | 350,000 tested, 0.47% active;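 active = every replicate reaching a set inhibition limit, whatever the replicate mean, cut at about 25% in these data; inconclusive = mean inhibition reaches that limit but some replicates miss it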;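 also: 0% = plate neutral control median and 100% = total signal loss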
Target sequence (P42568 whole entry, looked up): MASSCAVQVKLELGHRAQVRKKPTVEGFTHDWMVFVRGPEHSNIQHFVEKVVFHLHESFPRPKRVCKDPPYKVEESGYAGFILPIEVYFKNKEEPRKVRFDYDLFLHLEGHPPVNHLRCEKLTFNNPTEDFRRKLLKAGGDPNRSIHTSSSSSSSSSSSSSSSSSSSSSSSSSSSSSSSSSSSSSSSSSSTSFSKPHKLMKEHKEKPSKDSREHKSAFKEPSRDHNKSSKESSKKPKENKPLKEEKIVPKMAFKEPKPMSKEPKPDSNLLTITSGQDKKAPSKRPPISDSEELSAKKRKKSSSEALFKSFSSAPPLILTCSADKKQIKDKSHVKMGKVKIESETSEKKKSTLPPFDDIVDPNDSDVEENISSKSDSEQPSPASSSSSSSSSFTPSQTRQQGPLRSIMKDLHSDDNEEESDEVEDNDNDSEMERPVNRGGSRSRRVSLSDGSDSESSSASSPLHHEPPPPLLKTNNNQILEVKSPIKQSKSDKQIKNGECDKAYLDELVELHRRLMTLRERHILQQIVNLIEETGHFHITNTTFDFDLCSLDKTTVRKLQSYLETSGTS
The depositor's hits bear a star; ? = inconclusive; . = not tested or not shown.

SMILES | esBAF inh | FGF22 binding | SMARCA2 act | MITF TRPM1 HTS | Wnt bcat act | MLL AF4-AF9 inh
CNC[C@@H]1OCCCC[C@@H](C)Oc2ccc(NS(=O)(=O)c3cccs3)cc2C(=O)N([C@@H](C)CO)C[C@H]1C | 1 | 0 | . | . | . | -5
COc1ccc(OC)c(Cc2nnc(CCC(=O)N3CCCCCC3)o2)c1 | 52* | 0 | 2 | 27 | 2 | -1
CC(C)(C)c1cc(C(=O)NCc2cc(F)cc3c2OCOC3)n(Cc2ccccc2)n1 | 50* | 0 | 1 | . | 0 | -1
CCC(=O)N(C)C[C@H]1Oc2cc(-c3ccccc3)ccc2S(=O)(=O)N([C@H](C)CO)C[C@H]1C | -7 | 0 | . | . | . | 1
C[C@@H]1CN([C@@H](C)CO)C(=O)c2c(c3ccccc3n2C)-c2ccccc2CO[C@@H]1CN(C)C(=O)Nc1ccc2c(c1)OCO2 | 50* | 0 | . | . | . | 2
Cc1ccc(NC(=O)c2cccnc2)cc1C | 49* | 0 | 2 | . | 5 | -4
C[C@@H]1CCCCO[C@@H](CN(C)C(=O)Nc2ccccc2)[C@H](C)CN([C@H](C)CO)C(=O)c2cc(N(C)C)ccc2O1 | -4 | . | . | . | . | .
Cc1ccc(S(=O)(=O)N2C[C@@H](O)COC[C@H]3O[C@H](CC(=O)NCC4CCCCC4)CC[C@@H]32)cc1 | 4 | 0 | . | . | . | 30*
O=C(N[C@@H](Cc1cccnc1)C(=O)N1CCC[C@H]1C(=O)NCc1ccccc1)c1ccccc1 | . | 0 | -1 | . | 19 | .
C[C@@H]1CCCCO[C@@H](CN(C)CC2CCCCC2)[C@@H](C)CN([C@@H](C)CO)C(=O)c2cc(NC(=O)Nc3ccc4c(c3)OCO4)ccc2O1 | 3 | . | . | . | . | -13
C[C@@H]1CN([C@@H](C)CO)C(=O)c2ccccc2-c2ccccc2CO[C@H]1CN(C)C(=O)CCN(C)C | 2 | 0 | . | . | . | -4
O=C(Nc1ccccc1-c1ccccc1)c1ccc(=O)[nH]n1 | 43* | 0 | 1 | 56 | -2 | 0
Oc1ccc(/C=N/N2CCCCC2)c(O)c1O | -4 | -1 | -2 | -7 | -1 | -13
Cc1ccnc(N2C(=O)c3ccccc3C2=O)c1 | -1 | 0 | -2 | -8 | -2 | -4
COCC#Cc1ccc2c(c1)O[C@H](CN(C)C(=O)c1ccccc1)[C@H](C)CN([C@@H](C)CO)S2(=O)=O | -3 | 0 | . | . | . | 0
CCOC(=O)c1cnn(-c2ccccc2)c1-n1cccc1 | -4 | . | 1 | 0 | 6 | .
O=C(C[C@@H]1C=C[C@@H](NC(=O)Nc2ccc3c(c2)OCO3)[C@@H](CO)O1)NCc1ccc(F)cc1 | -2 | 0 | . | . | . | -1
CCCOP(=O)(OCCC)c1nc(-c2ccccc2)oc1NCc1ccccc1 | . | 43* | -1 | -7 | -11 | 4
Cc1cccc(NC(=O)c2ccoc2C)n1 | 45* | . | 2 | 33 | . | .
S=C(NCC1CCCO1)Nc1ccc(Cl)cc1 (stereo not drawn) | . | 1 | 0 | 6 | 4 | 0
COc1ccc(S(=O)(=O)Nc2ccc3c(c2)CC(=O)N([C@@H](C)CO)C[C@H](C)[C@@H](CN(C)S(=O)(=O)c2cccs2)O3)cc1 | 0 | 0 | . | . | . | -2
COc1ccc(Cn2cc(C(=O)O)c(=O)c3ccccc32)cc1 | 0 | 43* | -3 | -13 | -1 | -1
CSc1nc2ccccc2n1Cc1cccc([N+](=O)[O-])c1 | . | 44* | 2 | 0 | 0 | 0
C=CCNC(=O)/C(C#N)=C/c1ccc2c(c1)OCCO2 | . | 43* | 4 | 11 | 4 | 1
O=C(Nc1ccccn1)c1cc2ccccc2o1 | -67 | . | -3 | -62 | . | .
SMILES | esBAF inh | FGF22 binding | SMARCA2 act | MITF TRPM1 HTS | Wnt bcat act | MLL AF4-AF9 inh
Cc1cc(N/N=C/c2cccc(Cl)c2)nc(-n2nc(C)cc2C)n1 | 6 | 0 | 2 | . | -2 | 4
Cc1cc(OCc2cc(C(=O)N(C)C(C)c3ccccn3)no2)cc(C)c1Cl (stereo not drawn) | 57* | 0 | 0 | 30 | 20 | -5
CCN(CC1CCCO1)C(=O)c1cc(COc2ccc(F)cc2F)on1 (stereo not drawn) | -3 | 0 | -1 | -2 | -2 | 2
CC1CCN(C(=O)c2cc(-c3ccc4c(c3)OCO4)on2)CC1 | -8 | 0 | 7 | ? | 24 | -2
O=CNc1ccc2c3c(cccc13)-c1ccccc1-2 | 28 | 45* | 0 | 17 | 1 | 3
Cc1cc(C)c(C(CC(=O)c2cccs2)C(C#N)C#N)c(C)c1 (stereo not drawn) | . | 0 | 6 | 44 | 49* | 1
O=C(NCC(c1ccc(F)cc1)N1CCOCC1)c1cc(F)c(F)c(F)c1F (stereo not drawn) | . | 43* | 0 | 2 | -3 | 0
O=C(Nc1cc(F)cc(F)c1)c1ccc(NCCCN2CCCCCC2)c([N+](=O)[O-])c1 | . | 43* | 2 | 7 | -3 | 2
CC(C)NC(=O)Nc1cccc2c1O[C@@H](CN(C)Cc1ccncc1)[C@@H](C)CN([C@@H](C)CO)C2=O | -2 | 0 | . | . | . | 0
COc1ccc(CN2CC3(CN(C(=O)Cc4ccncc4)C3)c3c([nH]c4cc(OC)ccc34)[C@H]2CO)cc1 | . | 0 | . | . | . | 1
Cc1cccc(NC(=O)c2onc3c2CCCC3)n1 | . | 0 | 2 | -28 | 7 | 3
CC(C)C/C=C1\CCc2c([nH]c3ccccc23)C1=O | 52* | 0 | 5 | 62 | 39* | -1
COC(=O)[C@]12C[C@H](CC(=O)NCc3ccc(OC)c(OC)c3)C(=O)N(Cc3cccc4ccccc34)C1=C[C@H](C(C)C)O[C@@H]2C1CC1 | . | . | -4 | . | . | .
O=C1CN(Cc2ccc(F)cc2)C[C@H]2[C@H](c3ccc(Br)cc3)[C@@H](CO)N12 | . | . | . | . | . | -8
Cc1ccc(NC(=S)NCC2CCN(C(C)c3ccccc3)C2)cc1C (stereo not drawn) | -4 | 42 | 3 | -3 | -2 | 25*
O=C(NC(=O)c1ccccc1)Nc1ccc(Cl)cn1 | -6 | 0 | 4 | 53 | 35* | 0
O=C(NCc1ccco1)c1sc2cc(Cl)ccc2c1Cl | 6 | . | 6 | 46 | 16 | .
COc1ccc(-c2nc(-c3cccc(C)c3)no2)cc1OC | 46* | 0 | . | 38 | 17 | -2
Cc1noc(C)c1S(=O)(=O)Nc1ccc2c(c1)CC(=O)N([C@H](C)CO)C[C@@H](C)[C@@H](CN(C)Cc1ccccc1)O2 | 1 | 0 | . | . | . | -2
Cc1nn(-c2ccc(F)cc2)c2sc(C(=O)N3CCCCCC3)cc12 | 64* | . | 1 | 50 | . | .
O=C(Nc1cccc(Cl)c1)Nc1ccc2nccnc2c1 | 97* | 0 | 6 | 112* | -1 | -1
O=C(CSc1nccc(=O)[nH]1)NC1CCCc2ccccc21 (stereo not drawn) | . | 0 | -2 | -1 | -2 | 4
CC1(C)CC(=O)c2c(O)cc(OCc3ccc([N+](=O)[O-])cc3)cc2O1 | 47* | . | 0 | 78 | . | .
COc1ccc(CNC(=O)C(=O)NCC(c2ccco2)N2CCOCC2)cc1 (stereo not drawn) | 6 | . | 5 | 3 | 40* | .
Cc1ccc(/C=C/C(=O)NCc2cccs2)cc1 | 46* | . | 3 | 45 | . | .

Screening results as filed in PubChem BioAssay.
